Laboratory results published in the supplement of paper PMC3334620.
Whole data set: some 33,000 sequences, median “E-score (-0.5 to 0.5)” near -0.0059, cut for the highest 2% near 0.26. This excerpt belongs to a sample that is enriched for the highest values.

Biological target: T1, Cin5 (UniProt P40917)
T1 sequence: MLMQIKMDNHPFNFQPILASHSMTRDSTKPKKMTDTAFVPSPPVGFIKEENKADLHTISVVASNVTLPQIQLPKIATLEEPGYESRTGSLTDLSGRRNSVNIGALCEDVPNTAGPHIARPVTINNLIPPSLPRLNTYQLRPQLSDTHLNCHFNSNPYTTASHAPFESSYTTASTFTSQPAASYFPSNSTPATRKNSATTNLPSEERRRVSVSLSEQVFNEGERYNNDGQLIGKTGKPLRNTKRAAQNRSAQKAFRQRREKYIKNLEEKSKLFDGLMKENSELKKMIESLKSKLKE
Experiment: PBM E-score (8-mer binding enrichment) (E-score (-0.5 to 0.5)); higher = stronger / more preferred TF binding
Settings: protein concentration: 100 nM; construct: GST-full length
Method: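 Universal 'all 10-mer' protein binding microarrays (Agilent AMADID 015681) probed with GST-tagged S. cerevisiae TFs (full-length or DBD) made by in vitro transcription/translation (PURExpress), about 100-200 nM. Bound TF was detected with fluorescent anti-GST. Each ungapped 8-mer (which stands for itself and its reverse complement) is scored by the PBM enrichment score (E-score), a modified Wilcoxon-Mann-Whitney statistic from -0.5 to +0.5, computed with the Universal PBM Analysis Suite. Scale: above 0.35 generally sequence-specific binding.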

Sequence	PBM E-score
GAGCCGGA	-0.178
GAAACTAA	0.0253
GTCGCGAC	0.317
CGATATTA	0.355
ATAATATC	0.221
CCAGATTA	0.225
GGTAACCA	-0.151
AAGCCTGG	-0.072
GGCTGCAC	-0.148
GCTCTTCA	-0.157
GAACGGAA	0.176
AACCCTTA	0.168
GCTCTATA	-0.0373
ATGTCATA	0.299
GCATCGGC	-0.125
CTCTACAC	-0.0485
ACCACGAT	0.161
CTCCGCTA	-0.116
GGCCATAA	0.0497
ATACAACG	0.174
TAAGATTA	0.274
TATAGATA	0.176
CATAATCA	0.385
GAATAATC	0.221
ACGTAAAG	0.191

Sequence	PBM E-score
ACAATACC	0.278
GATATTGA	0.0812
ACATAATC	0.445
ATCAATTC	0.044
CATTACGA	0.127
ATTTACGC	0.0814
CGGAAATA	0.33
AATGTAAC	0.117
CAATATTA	0.275
ATTATTTG	0.206
AACTAGGT	0.118
AATCCTAA	0.0229
CTAATCTA	0.00395
CGTAATTC	0.228
CAATTATC	0.277
ATCTAATC	0.306
GGAACAAA	0.32
AACGCGAA	0.281
ACTACATA	0.207
AATATTAG	0.215
ATTCATTA	0.122
CCCATCGC	0.0166
AAACATGA	0.131
GGACCTAA	-0.0416
AGGAACGA	-0.244

Sequence	PBM E-score
AAGACTCG	-0.0863
GAAACTGA	-0.17
GAACGTAA	0.297
CTATAACA	-0.122
CTGACATA	0.153
ATAGATAA	0.267
AAGTTGCC	-0.0351
ACCCCTCT	-0.17
ATAACGCC	0.0372
ATAGTAGA	0.139
ATTATGCC	0.15
CAATACAG	0.0431
AGCGTCAG	-0.124
GGGGAAAC	-0.0321
CCGATTAC	0.23
GATGTCAA	0.0458
TATAATCA	0.342
GTGGCTAA	0.181
ATTGCTTG	0.177
AATTAGAG	0.146
CCACTAAC	0.0063
AAGCTAGA	-0.0103
ATTTATAA	0.299
TACTGCCA	0.0854
AACAATTC	0.111

Sequence	PBM E-score
AATAATTA	0.35
CGAGATTA	0.244
CCGGGACG	-0.162
GTGTAGGA	-0.0437
AGTATCAC	0.0484
AGAGGACC	-0.22
AATAACAC	0.247
AATAAATG	0.269
ATTAGTAC	0.173
CGCCTCTC	-0.34
GATGTAAA	0.13
AATTACGA	0.313
CGTTGCGA	-0.0384
CCATCATC	0.0863
CTAGCTTA	0.256
TAACTAGA	0.306
CGAGTAGA	-0.139
AGGCTTGA	-0.0503
GTGCCAGA	-0.293
AAACCTGT	0.0662
CTTAATAA	0.267
ACGGTGCA	-0.139
GAATACTA	0.267
CAACCGCG	0.269
GAGCTTTA	-0.0441

Sequence	PBM E-score
ATTAGTCA	0.341
ATGATTAG	0.223
CTTCGCCA	-0.137
CTATTAAG	-0.041
GATTTCGA	0.11
CCCCGGTC	-0.2
CTTATCTA	0.276
AATAATCC	0.0532
GCAAAGTA	0.175
GCGAGACC	-0.127
CTTTGCGC	0.123
CGGCATGA	0.123
ATTAACTC	0.17
GTTAATAA	0.186
ATGGCAAT	0.113
GTGACTTA	0.0722
ATTAATAA	0.336
GTGATCGA	0.273
ATGGTAGG	-0.0925
ACGTATTA	0.298
GCGGTGGA	0.0809
CCACGGAC	-0.237
ACGTTGGC	-0.143
AGTAGCCG	0.0345
AAGAAGTG	0.015

Sequence	PBM E-score
GGCTCCAA	-0.169
GATGCAAC	-0.0342
CTTCGTAA	0.0958
CTCATTTC	-0.04
AGGTAATA	0.296
AAATATAC	0.178
ACATTCGA	0.0628
CAATGGTG	-0.161
CCCTAGAC	-0.112
ATATTTGC	0.209
TATTAATA	0.297
ACGAGTCA	-0.257
ATTAATCA	0.263
TATATGAA	0.129
GAATTATC	0.145
ATTATGCA	0.118
AAATAACA	0.171
AAATCCAG	0.13
ATGATGTC	0.233
CGCGTCGA	0.0758
GCGATCTA	0.068
AGCGAGCC	-0.0601
CTTGTTAA	-0.0283
ACTAACAT	0.192
AACATTAA	0.114

Sequence	PBM E-score
AAGAAAAT	0.159
ACTATTTC	0.228
GATTTCGC	0.262
CAGCGCAA	0.0372
CGTTCAAA	-0.0884
ATGCTTCG	-0.0239
TACTTCGA	0.183
TGTAAACA	0.0928
ATATTGAG	0.266
AATTCTCA	0.0439
CATCTCAG	0.268
ATTACATG	0.297
ATCATTTA	0.226
AATGCAAA	0.275
AACGCGAG	0.0992
ATTTTACC	0.237
AGGTAAGC	0.321
GTGAGGAA	-0.138
TAAAATAA	0.141
CGCGTATC	0.06
AATGTTGA	-0.014
GCGATTAA	0.209
ACCGGCGC	0.0762
GATTATCC	0.0776
CACGGTGG	0.0279

Sequence	PBM E-score
AAACTAAA	0.199
AACGTAAT	0.421
CTGTAATC	0.128
CGGGCTAA	-0.184
AGCGGTAT	0.158
ACCTATAT	0.269
ATTATGTG	0.345
ATGCTTTC	0.155
GCAATATA	0.185
GTAGAATA	0.194
CTTATATA	0.348
AAACCGCG	0.265
AGCGCCCA	-0.243
CAAGCGCC	-0.291
ATACGAAA	0.265
CAATTCCC	0.112
CTATTAAC	0.115
AAAAATTA	0.227
AATCATAG	0.291
AGTAATGA	0.13
AATCTACC	0.138
CTCAGCAA	0.0669
ATATAACA	0.284
CCTTTGTC	-0.0179
CACAACTA	0.211

Sequence	PBM E-score
CTAATCCA	0.219
CTCAGATC	0.0619
CCCTATGC	0.0135
ACGTTTCG	-0.0249
AGACAATG	-0.00251
GTTCGTAA	0.153
CCGCCTAA	-0.0943
GAGAAGAC	-0.0329
CAATGTGA	0.117
ACTTCCCG	-0.0152
CTGCAGTC	-0.165
CCTCGCCC	0.0221
AGTAATCA	0.312
ACTTTGAG	-0.126
ATTATTGA	0.111
ATTAGTTG	0.241
GGTGATTA	0.213
CTGATGTC	0.184
CGGTTGCA	-0.146
ATAAATAG	0.102
GTTAGTCA	0.0867
GACGCTTA	-0.059
ATCCTCCC	-0.103
ACGAGCCC	-0.0676
AAGATTCT	-0.106

Sequence	PBM E-score
ACGCACTA	0.0242
CACTGTTC	-0.108
TCGAGTCA	-0.0465
ACTTACGA	0.207
CACTTACA	0.127
CTTATAAA	0.154
CTGGCTCA	0.0435
ACTTAATC	0.133
CCCACTAC	0.0221
TACCCATA	0.0256
CTTGAGCA	-0.216
CTAGTGTC	-0.0545
ATGTACAT	0.205
ACTGTCGG	-0.186
CTCACATA	0.164
GCATTAAA	0.0586
CTAACGAA	-0.0791
CATTATCG	0.0028
GCTGGGCA	-0.142
CCGTCATC	-0.075
AATAAGCG	0.109
ATAGTGTC	0.0674
ACATAACA	0.286
GACATACA	0.314
AGTATATC	0.126

Sequence	PBM E-score
AAGCAAGC	0.0852
CATAATCC	0.265
ATGGACAG	-0.15
AATGATAG	0.272
GATATATC	0.1
CTTTAATA	0.122
ATCGGAAA	0.0538
CTTAATGA	0.0487
ATGACATC	0.248
ATTACGAC	0.232
GTTAGATA	0.113
ATTACCTG	0.113
AATGCGGT	-0.0647
GACGGTCC	-0.201
CGAACAAA	0.272
AGACATAT	0.0819
AACATACT	0.0533
CGCACGGC	0.001
AGGTCCTC	-0.134
CAATATCC	0.116
AACACTCA	0.182
ATTATTCA	0.262
ATATATTC	0.248
ATAAAGTA	0.264
ATAATCTA	0.242

Sequence	PBM E-score
ACGCGCGC	0.158
AGTTCGGC	-0.0604
TGGAACAA	0.0669
CAAGACGA	-0.0306
ATCACGTG	0.124
CAGATCGG	-0.0356
CAGCGTAA	0.0543
TAATACTA	0.372
CCACCTCC	-0.266
ACATAACC	0.235
AGATAACT	0.159
CCTTCTGC	-0.126
ATGACTTA	0.149
AAACTAAG	0.185
ATGAATAA	0.142
CCAGCGAG	-0.0473
ACAAGACT	-0.039
ACCGGGGC	-0.136
ACGAGAGA	-0.0604
AATTAGTC	0.26
AATCGTCG	0.14
ATTAATCC	0.18
CGCTTACA	0.315
AACCAATA	0.214
CTCTGGCC	-0.234

Sequence	PBM E-score
ATCTTACG	0.164
ATTACATC	0.31
CAATCCTC	-0.129
GTACTAAA	0.0965
ATTGAATC	-0.0743
AGTTCTAC	-0.141
CATGCTTA	0.259
AACGCGCT	-0.0706
ATGATGAA	0.258
TAAGCTTA	0.372
ACTATTAC	0.224
ACTCGCGA	0.214
CGAGATAA	0.255
CTTATGTC	0.219
TAAAGGGA	-0.115
TATAAGCA	0.256
CGCGATTC	0.124
CCTGGACG	-0.179
AGTCTGGA	0.041
GTATCACA	0.154
CAGTCAGC	-0.0612
AGATTAAT	0.218
GCACTCGA	0.0449
GAAGTGAA	0.202
CATTATTA	0.223

Sequence	PBM E-score
CGGGTGTC	-0.00474
TTAGCTAA	0.343
ATTATTTC	0.3
GCGCGCGC	0.306
ACAATGTG	0.0255
ATGTCATC	0.142
GATGGTAA	-0.0229
TAAAGATA	0.171
GTATCAGA	-0.0398
ACACATAA	0.274
ATTATAAA	0.195
CGCCAAAC	-0.072
AAGGATCG	0.00025
ATTGCTGA	0.115
GTAGTAAA	0.149
ATCATAAT	0.327
ACATATTG	0.0935
CTTAGTAA	0.392
CAACTCTG	-0.112
